Calls of active or inactive are those of the source. The calls were made as follows: active = hit-call score of the fitted dose curve at least 0.9, where 1 is the maximum; inactive = score below 0.9.
Target: Estrogen receptor (Homo sapiens) (UniProt P03372)
Test: OT_ERa_GFPERaERE_0480: Odyssey Thera (OT) 8-hour HeLa Transcription Induction Assay for Estrogen Receptor (AID 2283381)
Method: OT_ERa_GFPERaERE_0480 is a cell-based, single-readout assay that uses HeLa, a human cervix cell line, with measurements taken at 8 hours after chemical dosing in a 384-well plate.OT_ERa_GFPERaERE_0480 is one of one assay component(s) measured or calculated from the OT_ERa_GFPERaERE_0480 assay. It is designed to make measurements of fluorescent protein induction, a form of inducible reporter, as detected with optical microscopy: fluorescence microscopy signals by Microscopy technology.Data from the assay component OT_ERa_GFPERaERE_0480 was analyzed into 1 assay endpoint. This assay endpoint, OT_ERa_EREGFP_0480, was analyzed in the positive analysis fitting direction relative to DMSO as the negative control and baseline of activity. Using a type of inducible reporter, measures of receptor for gain-of-signal activity can be used to understand the reporter gene at the pathway-level as they relate to the gene ESR1. Furthermore, this assay endpoint can be referred to as a primary readout, because the performed assay has only produced 1 assay endpoint. To generalize the intended target to other relatable targets, this assay endpoint is annotated to the nuclear receptor intended target family, where the subfamily is steroidal.
All assay endpoints are quantified using high content image analysis algorithms.

Estrogen receptor (Homo sapiens), sequence (P03372 whole entry, looked up): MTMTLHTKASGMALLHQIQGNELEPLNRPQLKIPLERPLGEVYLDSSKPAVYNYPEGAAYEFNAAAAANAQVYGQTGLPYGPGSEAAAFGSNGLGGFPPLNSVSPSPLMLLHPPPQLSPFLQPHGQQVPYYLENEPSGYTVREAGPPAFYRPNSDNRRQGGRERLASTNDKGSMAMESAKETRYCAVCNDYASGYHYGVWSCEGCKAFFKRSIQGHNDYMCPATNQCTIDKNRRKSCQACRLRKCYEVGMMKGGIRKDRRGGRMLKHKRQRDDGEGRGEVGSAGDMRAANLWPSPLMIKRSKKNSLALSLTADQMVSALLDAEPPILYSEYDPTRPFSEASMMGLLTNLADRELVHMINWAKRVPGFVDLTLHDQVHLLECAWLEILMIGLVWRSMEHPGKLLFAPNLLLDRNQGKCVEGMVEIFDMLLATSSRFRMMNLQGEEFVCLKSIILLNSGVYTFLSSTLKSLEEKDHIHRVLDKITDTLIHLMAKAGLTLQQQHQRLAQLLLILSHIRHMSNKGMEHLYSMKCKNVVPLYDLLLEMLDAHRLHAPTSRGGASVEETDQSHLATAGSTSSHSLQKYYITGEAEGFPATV

| SMILES | outcome | AC50 |
| --- | --- | --- |
| CNC(=O)Oc1cccc2c1OC(C)(C)C2 | inactive | – |
| CCC12COCN1COC2 | inactive | – |
| CCOc1cccc(C2(N3CCN(c4ccccc4)CC3)CCC(C)CC2)c1 (stereo unspecified) | inactive | – |
| Nc1ccc(N=Nc2ccccc2)cc1 | inactive | – |
| CCCCCOC(=O)c1ccccc1C(=O)OCCCCC | – | 13 µM (active) |
| Clc1ccc(C(c2ccc(Cl)cc2)C(Cl)Cl)cc1 | – | 12.2 µM (active) |
| C[N+](C)(C)CC1CO1 (stereo unspecified) | inactive | – |
| CC(C)COC(=O)c1ccccc1C(=O)OCC(C)C | – | 13.7 µM (active) |
| CCCCCCCCCCCCCN1CC(C)OC(C)C1 (stereo unspecified) | inactive | – |
| CCC[CH2][Sn]([Cl])([CH2]CCC)[CH2]CCC | inactive | – |
| N#CC(Br)Br | inactive | – |
| O=C(Nc1ccccc1)c1ccccc1I | inactive | – |
| [Cl-].[Cl-].[Hg+2] | – | 65.9 µM (active) |
| O=C(Oc1ccc(Br)cc1)N1CCN2CCC1CC2 | inactive | – |
| OCCOCCO | inactive | – |
| ClC1=C(Cl)C2(Cl)C3C(Cl)C=CC3C1(Cl)C2(Cl)Cl (stereo unspecified) | inactive | – |
| Brc1ccc(Oc2ccccc2)cc1 | inactive | – |
| OCCCBr | inactive | – |
| O=[N+]([O-])C(Br)(CO)CO | inactive | – |
| Cc1ccc([N+](=O)[O-])cc1 | inactive | – |
| ClC1=C(Cl)[C@]2(Cl)[C@H]3[C@H]([C@@H]4C=C[C@H]3C4)[C@@]1(Cl)C2(Cl)Cl | inactive | – |
| CO[C@@H]1[C@H](OC(=O)NC(=O)CCl)CC[C@]2(CO2)[C@H]1[C@@]1(C)O[C@@H]1CC=C(C)C | inactive | – |
| Cn1cc(-c2ccccc2)c(=O)c(-c2cccc(C(F)(F)F)c2)c1 | inactive | – |
| CCCCCCCCn1sccc1=O | inactive | – |
| COc1cc(C=O)cc2c1[C@H](COC(N)=O)[C@]1(OC(C)=O)ON2C[C@H]2[C@@H]1N2C(C)=O | inactive | – |
| [O-][Cl+]O | inactive | – |
